Measured values as given in the supplement of paper PMC3334620.
Over roughly 33,000 sequences, “E-score (-0.5 to 0.5)” has its median near -0.012; the highest 2% begin near 0.27. The list comes from a sample in which the highest values are over-represented; it also holds similar and randomly drawn sequences.

Molecular target: T1, Vhr1 (UniProt P40522)
T1 sequence: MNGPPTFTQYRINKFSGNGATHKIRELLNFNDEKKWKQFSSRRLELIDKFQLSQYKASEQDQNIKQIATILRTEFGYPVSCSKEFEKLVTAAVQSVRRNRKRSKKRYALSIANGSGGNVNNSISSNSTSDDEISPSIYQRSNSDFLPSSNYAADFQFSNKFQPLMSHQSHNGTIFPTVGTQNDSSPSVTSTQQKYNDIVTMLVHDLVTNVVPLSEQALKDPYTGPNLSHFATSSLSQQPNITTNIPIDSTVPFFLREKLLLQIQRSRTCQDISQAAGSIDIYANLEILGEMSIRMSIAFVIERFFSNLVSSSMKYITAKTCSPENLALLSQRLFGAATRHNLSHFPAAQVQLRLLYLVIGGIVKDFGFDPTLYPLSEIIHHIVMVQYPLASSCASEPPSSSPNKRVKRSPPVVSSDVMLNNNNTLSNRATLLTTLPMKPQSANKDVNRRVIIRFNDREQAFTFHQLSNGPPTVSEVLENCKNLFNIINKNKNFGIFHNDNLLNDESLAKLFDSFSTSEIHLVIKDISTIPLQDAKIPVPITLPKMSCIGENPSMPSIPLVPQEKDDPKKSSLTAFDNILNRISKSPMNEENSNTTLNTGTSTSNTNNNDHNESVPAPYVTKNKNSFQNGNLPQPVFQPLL
Assay: PBM E-score (8-mer binding enrichment) (E-score (-0.5 to 0.5)); higher = stronger / more preferred TF binding
Conditions: protein concentration: 200 nM; construct: GST-full length
How it was run: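 Yeast transcription factors, full-length or as DNA-binding domains, were expressed with a GST tag using PURExpress in vitro transcription/translation. At about 100-200 nM they were applied to universal all-10-mer Agilent arrays, double-stranded by primer extension on fresh or once-stripped slides. Fluorescent anti-GST detected bound protein, and masliner normalised the scans. E-scores for ungapped eight-base words, pooled with reverse complements, came from the Universal PBM Analysis Suite.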

| Sequence | PBM E-score |
| --- | --- |
| AAACCTAA | -0.0619 |
| CCAGTCAG | 0.0854 |
| ACGACTGC | -0.0133 |
| GAGATTTA | -0.176 |
| CGTCACGA | 0.00392 |
| CAAGACGA | -0.109 |
| CTGTATCA | -0.0153 |
| GAAGAGTC | 0.194 |
| ACTCAGTG | 0.245 |
| ACCATGTG | 0.295 |
| TCTCCACA | -0.0495 |
| CCTCACCG | 0.113 |
| CTCACACA | 0.299 |
| AAACGACA | 0.138 |
| CTCATCAC | 0.0121 |
| ATCAATGC | 0.0623 |
| CCGGCCGG | 0.282 |
| TAGTCGAA | 0.0212 |
| AGTCATTA | 0.368 |
| ACCACATC | 0.276 |
| CCCCGCGG | 0.0864 |
| AGCCACAT | 0.22 |
| ATTTACAA | -0.101 |
| TATACTGA | 0.309 |
| CCCTACTC | -0.067 |

| Sequence | PBM E-score |
| --- | --- |
| GTGGGACA | 0.0875 |
| GGAGATCC | -0.0359 |
| CTGTGTGC | 0.177 |
| CACTACCA | 0.208 |
| CATCACCA | 0.167 |
| GATAATGC | 0.114 |
| ATGATTCC | 0.445 |
| CATGGACC | -0.0938 |
| GACAGCTC | -0.0639 |
| CAAAACAA | -0.13 |
| CCTCATGC | 0.0272 |
| CGACTACC | 0.22 |
| ACCCACCA | 0.296 |
| ACCCGCGG | 0.275 |
| AGTCAACG | 0.278 |
| AACCACCT | 0.0827 |
| ATTGAAGC | -0.163 |
| CGCGCGCG | 0.286 |
| GCTACTCA | 0.271 |
| ATGCAGTG | 0.276 |
| CTGACCCA | 0.0712 |
| CTAGTGGA | -0.162 |
| AAATAATT | 0.0111 |
| AAAGCGTA | -0.183 |
| ACAGTTCA | 0.0273 |

| Sequence | PBM E-score |
| --- | --- |
| GAAGTCAC | 0.269 |
| CGTGAGTA | 0.21 |
| GCAATGGA | -0.128 |
| ACCACCCG | -0.0147 |
| ACAATCAT | 0.231 |
| AGCACTGG | -0.0591 |
| GGCTCTAA | -0.0817 |
| CCATCATC | 0.138 |
| AATCAACA | 0.303 |
| ACTCACAT | 0.286 |
| AACTATGA | 0.22 |
| AGGGGCGC | 0.0808 |
| CGTGACCC | 0.141 |
| AAGAGGTA | 0.0122 |
| TAGTAGAA | -0.199 |
| CATTAGTC | 0.257 |
| GCCTCAAA | -0.0409 |
| CACTCCAC | 0.0458 |
| CAAACGAG | 0.0174 |
| TGGTCACA | 0.035 |
| GAGGAATC | 0.0804 |
| CTCCCCGA | -0.116 |
| GAGTTGGC | 0.161 |
| AGAGGTAT | 0.144 |
| ATCGTGAC | 0.113 |

| Sequence | PBM E-score |
| --- | --- |
| CATACTGA | 0.123 |
| ATCATTAC | 0.274 |
| AAGAGGGT | -0.255 |
| GAAGAAAA | -0.221 |
| CTCGACTA | 0.163 |
| GCATCCAC | 0.0832 |
| ATTCATCG | 0.121 |
| GATGCTGA | 0.0169 |
| AGTCGACG | 0.278 |
| AACTCGCC | 0.00825 |
| GAAAGTCC | -0.317 |
| CTGCACAC | 0.045 |
| ATTAATCA | 0.217 |
| ACTCCGAG | 0.357 |
| AAAGTACA | 0.071 |
| CACCCACG | 0.249 |
| CTAGTCAA | 0.124 |
| AAGAGTCC | -0.149 |
| AAAATTCA | -0.128 |
| AGGCTTCC | -0.119 |
| ACTAGTCC | 0.133 |
| CCTCGGAG | 0.00615 |
| CGTCATCC | 0.0455 |
| ACGTATCC | -0.194 |
| CCTGTGCA | -0.0814 |

| Sequence | PBM E-score |
| --- | --- |
| GAATTTCC | -0.0327 |
| ACTGGGTA | -0.00457 |
| GTGGTTCA | 0.254 |
| AGAGTACT | 0.0467 |
| ACTTCTAT | -0.0176 |
| GACGCAAC | -0.169 |
| GCGCGAAC | 0.0578 |
| TGACTCCA | 0.48 |
| GGTCGGCA | -0.138 |
| AGTCACCC | 0.446 |
| AATCACCA | 0.33 |
| GTTGATAA | 0.109 |
| AACTTTTG | -0.205 |
| ACCTCGCA | -0.0858 |
| GCACACAC | 0.178 |
| GCTGACTA | 0.324 |
| GGACTCAC | 0.372 |
| ACCCACTG | 0.22 |
| AATGCTAT | -0.0368 |
| GGAAGTCC | -0.212 |
| ATATATAC | 0.285 |
| CCGACTCA | 0.417 |
| AATATATT | 0.284 |
| CCACCTGG | -0.0837 |
| CAAGAATC | 0.179 |

| Sequence | PBM E-score |
| --- | --- |
| GGTTTCTA | -0.122 |
| ACTGACTC | 0.421 |
| CTTGATTA | 0.0605 |
| TGACTACA | 0.359 |
| CCATGAGA | 0.191 |
| AGTATATG | 0.239 |
| CTCCCTAA | -0.107 |
| CAGTATCC | 0.124 |
| ACATGACT | 0.446 |
| ACTGAGCC | 0.219 |
| AGGGCTCC | -0.358 |
| TAATCAGA | 0.146 |
| GGACTACA | 0.146 |
| TACACACA | 0.268 |
| ACGACAAA | 0.092 |
| AGAGTCTC | 0.191 |
| AGTTAGTA | 0.137 |
| CATGCATA | 0.0152 |
| CAATTCTG | -0.077 |
| AAGTTGTG | -0.00706 |
| CAACTCAC | 0.263 |
| CAGAGTCG | 0.328 |
| ATCTGTAC | 0.0611 |
| CTCAATCC | -0.0448 |
| AGCAAGGG | -0.0155 |

| Sequence | PBM E-score |
| --- | --- |
| GCCCTCCA | -0.133 |
| GTGGGTGA | 0.331 |
| AGTATGAT | 0.271 |
| TGCACGCA | -0.0577 |
| AAGTTTGT | -0.034 |
| CTCACCTA | 0.103 |
| CCCGGACG | -0.133 |
| CTAGTCGC | 0.0967 |
| TCCGACAA | -0.0624 |
| CTTCGACA | -0.0949 |
| ACTCATCA | 0.32 |
| AATCCACC | 0.154 |
| CGTAATGA | 0.0462 |
| CGAGTCCA | -0.0942 |
| AAATGCGA | -0.00728 |
| CGTCATTA | -0.122 |
| GACACCTC | 0.0308 |
| CCGGAGGC | -0.141 |
| ACCATTAT | 0.169 |
| GCATATGA | 0.19 |
| CAGTCATC | 0.419 |
| GGATAACC | -0.112 |
| ATGACTGC | 0.41 |
| ACGAGTCG | 0.322 |
| CGTAATCA | 0.273 |

| Sequence | PBM E-score |
| --- | --- |
| TAGTTATA | 0.00574 |
| ACGGTCAT | 0.156 |
| CCCGCCAC | 0.321 |
| GAGTGTAA | 0.0325 |
| AATAGGCA | 0.0547 |
| GACTATAA | 0.0359 |
| ACACTTAG | 0.00688 |
| AATCACAA | 0.187 |
| AGTCGCGC | 0.374 |
| GCTACTCC | -0.145 |
| AGTCATAG | 0.407 |
| CGACTCCG | 0.391 |
| AATCAAGT | 0.174 |
| GAATCAAC | 0.247 |
| ACTACTAC | 0.232 |
| GGCCACTA | -0.00131 |
| AGAATTAA | -0.301 |
| CACGGTGC | 0.0709 |
| CAATCAGC | 0.193 |
| AGAGTCCG | -0.0962 |
| GACTCAGA | 0.308 |
| AAGCCATT | 0.0335 |
| CGTATACG | 0.107 |
| ACTCTTTC | -0.172 |
| GGTAGTGA | 0.159 |

| Sequence | PBM E-score |
| --- | --- |
| CGTTGCGA | 0.0286 |
| ACTCCCTA | 0.063 |
| CTCAGTGA | 0.111 |
| CATTAGCA | -0.152 |
| ACAGTATA | 0.11 |
| CAAGAGTC | 0.296 |
| AGGGAGTG | 0.042 |
| CTCAGTCA | 0.362 |
| CATGACGA | 0.22 |
| ACCGCGCC | -0.0598 |
| TATATACA | 0.162 |
| ACTGATCC | 0.0497 |
| CAAAGTTC | -0.0789 |
| ATCTTCTG | -0.113 |
| ACCCACCG | 0.256 |
| GTAGCGAA | -0.027 |
| AGCGGGGA | -0.0182 |
| GTCAATCA | 0.221 |
| ACTTCTGG | -0.04 |
| AATCACTA | 0.267 |
| CAGAACAG | 0.066 |
| AACTCCTA | 0.017 |
